# Where “and” joins values, the source holds several entries; their conditions need not be identical. Equal values may be shown once. The campaign covered roughly 4,400 compounds. About 390 (8.9%) showed an effect of 50% or more. The entries come from a sample that favours strong results as a whole.
# System: Trypanosoma brucei
# Assay: DNDI: Inhibition of Human African Trypanosomiasis, SBRI 427, in vitro at 2 ug.mL-1
# Type: functional
row,Structure (SMILES),% inhibition
1,Fc1ccccc1-c1nc(CNCC(F)(F)C(F)(F)F)co1,21%
2,O/N=C(\NCC1CCCCC1)c1ccc(Oc2ccc3ccccc3c2)nc1,6%
3,COc1ccc(CN/C(=N\O)c2ccc(C)nc2OCc2ccccc2F)cc1,-1%
4,Cc1ccc(CCNCc2coc(-c3ccc(Cl)cc3Cl)n2)cc1,-7%
5,c1cncc(CN(Cc2cccnc2)Cc2coc(-c3cccc4ccccc34)n2)c1,47%
6,COc1ccc(Oc2ncccc2/C(=N/O)NCc2cc(C)cc(C)c2)cc1,79%
7,CC1CC(NCc2coc(-c3ccc(C(F)(F)F)cc3)n2)CC(C)(C)C1 (configuration not stated),98%
8,O/N=C(/c1cccnc1Oc1ccc(F)cc1Cl)N1CCCC1,13%
9,Cc1ccc(-c2nc(CN(C)C(C)(C)C)co2)cc1,22%
10,Cc1ccc(Oc2ncccc2/C(=N/O)NCc2ccccc2)cc1,12%
11,CSc1ccc(Oc2nc(C)ccc2/C(=N/O)NC2CCc3ccccc32)cc1C (configuration not stated),21%
12,Cc1ccc(/C(=N/O)N(C)c2ccccc2)c(Oc2cccc(F)c2)n1,86%
13,COc1cc(-c2nc(CNC3CCc4ccccc43)co2)cc(OC)c1OC (configuration not stated),28%
14,CCc1ccc(Oc2ncccc2/C(=N/O)NCc2ccncc2)cc1,5%
15,Cc1ccc(C)c(N2CCN(Cc3coc(-c4ccc(O)cc4)n3)CC2)c1,9%
16,CCC(CC)N/C(=N\O)c1cccnc1Oc1ccc(F)cc1,96%
17,COc1ccc(-c2nc(Cn3ccnc3C(C)C)co2)cc1,29%
18,COCCN(CCOC)Cc1coc(-c2ccc(C(C)(C)C)cc2)n1,-1%
19,CCOc1ccccc1CN/C(=N\O)c1cccnc1OCC(C)C,3%
20,CCC(CC)N/C(=N\O)c1cccnc1Oc1ccccc1OC,76%
21,CC(C)c1ccc(N/C(=N\O)c2cccnc2Oc2ccc(Cl)cc2)cc1,11%
22,CCOc1ccccc1-c1nc(CN2CCN(c3ccc(C)cc3C)CC2)co1,7%
23,O/N=C(\NCc1ccncc1)c1ccc(Oc2cccc(F)c2)nc1,50%

row,Structure (SMILES),% inhibition
1,O/N=C(\NCc1cccnc1)c1cccnc1Oc1ccc(F)cc1Cl,14%
2,O/N=C(/c1ccnc(Oc2ccc(Cl)cc2)c1)N1CCN(c2ccccc2)CC1,28%
3,Cc1ccc(/C(=N/O)NCc2cc(F)cc(F)c2)c(OCc2cccc(F)c2)n1,-12%
4,CN(Cc1coc(-c2ccc(Cl)cc2Cl)n1)CC1OCCO1,30%
5,CCOc1ccc(-c2nc(CNC(CC)COC)co2)cc1 (configuration not stated),21%
6,C=CCc1ccc(Oc2ccc(/C(=N/O)NCc3ccncc3)cn2)c(OC)c1,80%
7,CC1(C)Cc2cccc(Oc3ccc(/C(=N/O)NC4CCc5ccccc54)cn3)c2O1 (configuration not stated),10%
8,Oc1ccc(-c2nc(CNC34C[C@H]5C[C@@H](C3)C[C@@H](C4)C5)co2)cc1,23%
9,COC(=O)C1CCN(/C(=N\O)c2cccnc2OCC2CCCCC2)CC1,6%
10,COc1ccc(CN/C(=N\O)c2cccnc2Oc2ccccc2SC)cc1,16%
11,Cc1ccc(/C(=N/O)NCC(C)(C)C)c(Oc2cccc(F)c2)n1,99%
12,CCOc1ccc(-c2nc(CNCc3cccc(OC)c3OC)co2)cc1,3%
13,CSc1ccccc1Oc1ncccc1/C(=N/O)NCCN1CCCC1,22%
14,CC(C)N(C)Cc1coc(-c2ccccc2Cl)n1,4%
15,Cc1ccc(Oc2ncccc2/C(=N/O)NCc2ccncc2)c2c1CCC2,8%
16,CC(C)(C)COc1ncccc1/C(=N/O)NCC1CCCCC1,-1%
17,COc1cc(C)ccc1Oc1nc(C)ccc1/C(=N/O)NCC1CCCCC1,0%
18,CCN(Cc1ccccc1)Cc1coc(-c2cc(OC)c(OC)c(OC)c2)n1,-20%
19,Cc1nccn1/C(=N\O)c1cccnc1OCC(C)C,-13%
20,CC(C)COc1ncccc1/C(=N/O)NC1CCC(C)CC1 (configuration not stated),83%
21,Fc1ccc(-c2nc(CN3CCN(c4cccc(Cl)c4)CC3)co2)cc1,-16%
22,Cc1ccc(Oc2nc(C)ccc2/C(=N/O)NCc2c(F)cccc2F)cc1,13%
23,O/N=C(\NC1CCCC1)c1cccnc1Oc1ccc2c(c1)CCCC2,1%

row,Structure (SMILES),% inhibition
1,CC(C)C(C)NCc1coc(-c2cccc(F)c2)n1 (configuration not stated),8% and 16%
2,Cc1ccc(/C(=N/O)NCc2cc(F)cc(F)c2)c(Oc2cc(Cl)ccc2Cl)n1,76%
3,CCCCN(C)Cc1coc(-c2cccc3ccccc23)n1,16%
4,O/N=C(\NCc1ccccc1F)c1cccnc1OCC(F)(F)F,-12%
5,CN(Cc1cccnc1)Cc1coc(-c2cccc(F)c2)n1,-1%
6,Cc1cccc(-c2nc(CN(C)CC#N)co2)c1,4%
7,Cc1ccc(/C(=N/O)NC2CCc3ccccc32)c(Oc2cc(Cl)ccc2Cl)n1 (configuration not stated),-38%
8,CCOc1ccccc1CN/C(=N\O)c1ccc(C)nc1Oc1ccc(C)cc1C,99%
9,Cc1cc(C)n(/C(=N\O)c2ccc(Oc3ccc(Cl)cc3)nc2)n1,-5%
10,CCC(NCc1coc(-c2ccccc2Br)n1)c1ccccc1 (configuration not stated),-20% and -22%
11,O/N=C(\NCC1CCCO1)c1cccnc1Oc1c(F)c(F)cc(F)c1F (configuration not stated),1%
12,COCCN/C(=N\O)c1cccnc1OCC(C)C,-7%
13,N#CCCN(Cc1coc(-c2cccc(F)c2)n1)CC1CCCO1 (configuration not stated),-9%
14,Cc1cccc(-c2nc(Cn3ccnc3)co2)c1,15%
15,c1csc(-c2nc(CNC3CCCC3)co2)c1,-11%
16,CCCCN(CC#N)Cc1coc(-c2ccc(C)cc2)n1,7%
17,FC(F)(F)c1ccc(-c2nc(CN3CCN(C(c4ccccc4)c4ccccc4)CC3)co2)cc1,-3%
18,CSCCN/C(=N\O)c1cccnc1Oc1cccc2ccccc12,11%
19,Cc1cc(N)nn1Cc1coc(-c2ccc(OC(F)(F)F)cc2)n1,97%
20,COCCN/C(=N\O)c1cccnc1Oc1c(F)cccc1F,65%
21,Cc1cn(Cc2coc(-c3ccc(Cl)cc3Cl)n2)cn1,2%
22,CCCCN(CCC#N)Cc1coc(-c2ccccc2OCC)n1,-9%
23,CC1CN(Cc2coc(-c3ccc(C(F)(F)F)cc3)n2)CC(C)O1 (configuration not stated),12%

row,Structure (SMILES),% inhibition
1,Cc1ccc(/C(=N/O)NCc2c(F)cccc2F)c(Oc2cc(Cl)ccc2Cl)n1,35%
2,Cc1cc(C)cc(Oc2ccc(/C(=N/O)NC3CCCC3)cn2)c1,98%
3,CCOc1ccccc1-c1nc(CN2CCCCC2)co1,-1%
4,C=CCN1CCN(/C(=N\O)c2cccnc2OCC(F)(F)F)CC1,7%
5,N#CCCN(Cc1coc(-c2ccc(Br)cc2)n1)CC1CCCO1 (configuration not stated),11%
6,C#CCN(C)Cc1coc(-c2ccc(Br)cc2)n1,4%
7,Fc1cccc(-c2nc(CNCc3cccc4ccccc34)co2)c1,17%
8,COc1cc(C)ccc1Oc1nc(C)ccc1/C(=N/O)NC(C)C,29%
9,O/N=C(/c1cccnc1OCc1cccc(F)c1)N1CCN(c2ccccc2)CC1,-1%
10,COCCN(Cc1coc(-c2ccc(OC)cc2)n1)C(C)C,-10%
11,COc1ccc(CN/C(=N\O)c2cccnc2OCC(C)C)cc1,-1%
12,CC(NCc1coc(-c2ccccc2Br)n1)C1CCCCC1 (configuration not stated),-30% and -35%
13,CC(C)COc1ncccc1/C(=N/O)NCC1CCCO1 (configuration not stated),6%
14,Cc1ccc(/C(=N/O)N2CC(C)CC(C)C2)c(Oc2ccc3oc4ccccc4c3c2)n1 (configuration not stated),11%
15,O/N=C(\NCC1CCCCC1)c1cccnc1Oc1c(F)cccc1F,99%
16,CC(CCc1ccccc1)NCc1coc(-c2ccc(F)cc2)n1 (configuration not stated),17%
17,CN(/C(=N\O)c1cccnc1OCc1cccc(F)c1)C1CCCCC1,-3%
18,CC(C)c1ccc(Oc2ncccc2/C(=N/O)NCc2c(F)cccc2F)cc1,100%
19,Cc1ccc2cccc(Oc3cc(/C(N)=N/O)ccn3)c2n1,7%
20,COCCN(CCOC)Cc1coc(-c2ccc(Cl)cc2Cl)n1,6%
21,COc1ccc(Oc2cc(/C(=N/O)NC3CC(C)CC(C)(C)C3)ccn2)cc1 (configuration not stated),14%
22,Cc1ccc(/C(=N/O)NC2CCCC2)c(Oc2cc(Cl)ccc2Cl)n1,100%
23,Cc1ccc(/C(=N/O)N2CCCCC2)c(Oc2ccc(-n3ccnc3)cc2)n1,12%

row,Structure (SMILES),% inhibition
1,O/N=C(\NCc1ccccc1F)c1ccnc(Oc2ccc(F)c(Cl)c2)c1,44%
2,CCC(C)(C)N/C(=N\O)c1ccc(C)nc1Oc1cccc(C)c1,19%
3,COc1ccc(Oc2cc(/C(=N/O)Nc3ccccc3)ccn2)cc1,15%
4,Cc1cccc(Oc2ncccc2/C(=N/O)NCc2cccs2)c1C,3%
5,Cc1cc(Oc2ccc(/C(=N/O)NC3CCCCC3)cn2)cc(C(C)C)c1,17%
6,CCN(CCN(C)C)Cc1coc(-c2ccc(C(C)(C)C)cc2)n1,99%
7,COc1ccc(-c2nc(CN3CCCCC3C)co2)cc1 (configuration not stated),12%
8,Cc1cccc(CNCc2coc(-c3ccccc3Br)n2)c1,-1%
9,O/N=C(/c1ccnc(Oc2cccc(F)c2)c1)N1CCC=N1,4%
10,Clc1ccccc1-c1nc(CNCCN2CCOCC2)co1,2%
11,O/N=C(\NC1CCCCC1)c1ccnc(Oc2ccc(F)c(F)c2)c1,99%
12,COCCN/C(=N\O)c1ccnc(Oc2cc(Cl)ccc2Cl)c1,27%
13,CCOc1ccc(Oc2cc(/C(=N/O)NC3CCCC3)ccn2)cc1,53%
14,CSCCN/C(=N\O)c1ccnc(Oc2ccc(F)c(Cl)c2)c1,5%
15,Cc1ccc(/C(=N/O)NC2CCC(C)CC2)c(Oc2c(F)c(F)cc(F)c2F)n1 (configuration not stated),22%
16,COc1cccc(Oc2ccc(/C(=N/O)NC3CCN(Cc4ccccc4)C3)cn2)c1 (configuration not stated),-3%
17,CCC(CC)CNCc1coc(-c2cccc(F)c2)n1,18%
18,Fc1ccc(-c2nc(CNC3CCN(Cc4ccccc4)CC3)co2)cc1,-17%
19,C=CCN(Cc1coc(-c2ccc(C)cc2)n1)C1CCCC1,16%
20,CCOc1ccc(-c2nc(CN(C)CCc3ccc(OC)c(OC)c3)co2)cc1,-3%

# Reference: ChEMBL document CHEMBL1857833, “Screening and optimization of specific chemical series against human African Trypanosomiasis (HAT)”
